Results from the supplement of paper PMC8728848.
Only a selection was taken, and the strongest signals are over-represented in it overall.

Columns and labels:
Test in all cases: glycan array binding signal (z-score within array); higher = stronger binding
Conditions in all cases: glycan notation: IUPAC condensed, linker removed
[1] = test system: Fuc(a1-3)[Gal(b1-4)]GlcNAc
Method in brief: (§1)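 Glycan array binding is given as a within-array Z-score, which can be read as non-binding when negative. The arrays, 3228 of them, came from the Consortium for Functional Glycomics database and were retained only where the protein sequence was available. Z-scores were averaged across arrays of the same protein sequence at different concentrations or buffers and across linkers.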

[2] = test system: Fuc(a1-3)[Gal(b1-4)]GlcNAc(b1-3)Gal(b1-3)[Fuc(a1-4)]GlcNAc
Method in brief: as §1

[3] = test system: Fuc(a1-3)[Gal(b1-4)]GlcNAc(b1-6)[Gal(b1-3)GlcNAc(b1-3)]Gal(b1-4)Glc
Method in brief: as §1

[4] = test system: Fuc(a1-3)[Gal(b1-4)]GlcNAc(b1-4)Gal(b1-4)[Fuc(a1-3)]GlcNAc
Method in brief: as §1

[5] = test system: Fuc(a1-3)[Gal3S(b1-4)]Glc6S
Method in brief: as §1

[6] = test system: Fuc(a1-3)[Gal(b1-4)]GlcNAc(b1-3)Gal(b1-4)[Fuc(a1-3)]GlcNAc
Method in brief: as §1

[7] = test system: Fuc(a1-3)[Gal(b1-4)]GlcNAc(b1-6)GalNAc
Method in brief: as §1

[8] = test system: Fuc(a1-3)[Gal(b1-4)]GlcNAc6S
Method in brief: as §1

[9] = test system: Fuc(a1-3)[Gal(b1-4)]GlcNAc(b1-3)Gal(b1-4)[Fuc(a1-3)]GlcNAc(b1-3)Gal(b1-4)[Fuc(a1-3)]GlcNAc
Method in brief: as §1

[10] = test system: Fuc(a1-3)[Gal(b1-4)]GlcNAc(b1-4)Gal(b1-4)[Fuc(a1-3)]GlcNAc(b1-4)Gal(b1-4)[Fuc(a1-3)]GlcNAc
Method in brief: as §1

Sequence of SRLC (Mus musculus), Q8VIF6 (Q8VIF6 other isoform, or with tags, fused parts or gaps): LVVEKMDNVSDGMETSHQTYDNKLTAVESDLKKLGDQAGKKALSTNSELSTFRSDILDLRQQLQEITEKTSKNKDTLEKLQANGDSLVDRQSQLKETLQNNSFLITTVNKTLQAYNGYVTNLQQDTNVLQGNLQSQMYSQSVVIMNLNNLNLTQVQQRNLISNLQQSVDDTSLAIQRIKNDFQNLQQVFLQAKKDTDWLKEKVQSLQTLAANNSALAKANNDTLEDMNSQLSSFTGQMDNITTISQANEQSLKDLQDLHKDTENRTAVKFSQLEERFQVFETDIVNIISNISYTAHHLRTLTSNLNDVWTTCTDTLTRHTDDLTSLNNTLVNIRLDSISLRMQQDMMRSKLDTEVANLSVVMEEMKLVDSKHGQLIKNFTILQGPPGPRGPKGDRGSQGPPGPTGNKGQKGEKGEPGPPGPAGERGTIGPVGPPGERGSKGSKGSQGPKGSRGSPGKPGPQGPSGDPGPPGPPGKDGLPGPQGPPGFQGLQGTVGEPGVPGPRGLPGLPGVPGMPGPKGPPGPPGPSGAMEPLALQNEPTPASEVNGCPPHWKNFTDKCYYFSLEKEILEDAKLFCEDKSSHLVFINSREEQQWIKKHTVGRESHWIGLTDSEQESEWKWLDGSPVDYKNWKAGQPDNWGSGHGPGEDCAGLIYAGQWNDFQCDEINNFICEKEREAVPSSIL
Sequence of Avaren (Actinomycete K97) (chain, as listed by the source): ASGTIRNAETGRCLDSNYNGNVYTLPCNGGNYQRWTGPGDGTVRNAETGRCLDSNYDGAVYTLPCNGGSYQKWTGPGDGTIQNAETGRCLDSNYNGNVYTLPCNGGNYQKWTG
Sequence of CHT (Homo sapiens) (chain, as listed by the source): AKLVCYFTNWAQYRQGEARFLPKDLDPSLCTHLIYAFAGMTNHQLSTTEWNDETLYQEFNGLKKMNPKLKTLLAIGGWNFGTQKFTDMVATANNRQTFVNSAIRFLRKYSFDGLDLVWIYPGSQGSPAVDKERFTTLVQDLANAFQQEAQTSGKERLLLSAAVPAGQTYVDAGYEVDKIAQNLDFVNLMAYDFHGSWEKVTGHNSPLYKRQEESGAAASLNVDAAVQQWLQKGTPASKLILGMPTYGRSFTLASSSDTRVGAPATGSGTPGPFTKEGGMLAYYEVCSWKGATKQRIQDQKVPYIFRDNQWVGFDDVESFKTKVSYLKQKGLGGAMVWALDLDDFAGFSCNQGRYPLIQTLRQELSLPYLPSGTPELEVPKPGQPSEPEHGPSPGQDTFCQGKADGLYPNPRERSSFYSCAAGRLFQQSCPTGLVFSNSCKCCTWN
Sequence of CHI3L1 (Homo sapiens), P36222 (P36222 whole entry): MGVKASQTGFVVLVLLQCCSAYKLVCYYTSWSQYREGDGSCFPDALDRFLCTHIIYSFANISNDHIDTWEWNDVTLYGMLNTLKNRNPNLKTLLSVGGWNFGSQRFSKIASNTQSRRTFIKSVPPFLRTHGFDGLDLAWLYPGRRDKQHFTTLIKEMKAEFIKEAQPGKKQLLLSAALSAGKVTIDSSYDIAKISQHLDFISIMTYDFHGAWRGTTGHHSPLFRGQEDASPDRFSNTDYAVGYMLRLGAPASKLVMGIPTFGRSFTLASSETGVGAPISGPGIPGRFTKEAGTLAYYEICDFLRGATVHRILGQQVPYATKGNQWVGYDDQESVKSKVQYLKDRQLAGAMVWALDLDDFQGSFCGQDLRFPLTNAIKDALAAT
Sequence of Regenerating Gene IV (Homo sapiens), Q9BYZ8 (Q9BYZ8 whole entry, looked up): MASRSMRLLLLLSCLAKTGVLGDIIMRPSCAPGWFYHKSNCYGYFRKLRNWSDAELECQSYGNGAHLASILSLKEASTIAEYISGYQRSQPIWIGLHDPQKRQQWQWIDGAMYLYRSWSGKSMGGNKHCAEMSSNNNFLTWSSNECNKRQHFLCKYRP
Sequence of wLAT-1A (Homo sapiens), Q01650 (Q01650 whole entry): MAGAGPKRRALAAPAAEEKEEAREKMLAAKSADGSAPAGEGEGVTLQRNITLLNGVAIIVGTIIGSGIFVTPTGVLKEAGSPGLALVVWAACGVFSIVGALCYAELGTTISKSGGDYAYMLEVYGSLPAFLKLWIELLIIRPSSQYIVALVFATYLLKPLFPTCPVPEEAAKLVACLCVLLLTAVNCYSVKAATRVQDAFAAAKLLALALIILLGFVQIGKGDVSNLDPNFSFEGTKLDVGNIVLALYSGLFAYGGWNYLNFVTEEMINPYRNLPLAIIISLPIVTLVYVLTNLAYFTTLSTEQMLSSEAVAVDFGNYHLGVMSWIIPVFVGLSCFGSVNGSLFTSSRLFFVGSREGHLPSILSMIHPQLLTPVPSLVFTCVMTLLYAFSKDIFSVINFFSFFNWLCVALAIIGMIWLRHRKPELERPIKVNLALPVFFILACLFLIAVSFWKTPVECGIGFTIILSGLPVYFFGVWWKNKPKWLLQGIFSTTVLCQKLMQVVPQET
Sequence of Neurocan (Homo sapiens), O14594 (O14594 other isoform, or with tags, fused parts or gaps): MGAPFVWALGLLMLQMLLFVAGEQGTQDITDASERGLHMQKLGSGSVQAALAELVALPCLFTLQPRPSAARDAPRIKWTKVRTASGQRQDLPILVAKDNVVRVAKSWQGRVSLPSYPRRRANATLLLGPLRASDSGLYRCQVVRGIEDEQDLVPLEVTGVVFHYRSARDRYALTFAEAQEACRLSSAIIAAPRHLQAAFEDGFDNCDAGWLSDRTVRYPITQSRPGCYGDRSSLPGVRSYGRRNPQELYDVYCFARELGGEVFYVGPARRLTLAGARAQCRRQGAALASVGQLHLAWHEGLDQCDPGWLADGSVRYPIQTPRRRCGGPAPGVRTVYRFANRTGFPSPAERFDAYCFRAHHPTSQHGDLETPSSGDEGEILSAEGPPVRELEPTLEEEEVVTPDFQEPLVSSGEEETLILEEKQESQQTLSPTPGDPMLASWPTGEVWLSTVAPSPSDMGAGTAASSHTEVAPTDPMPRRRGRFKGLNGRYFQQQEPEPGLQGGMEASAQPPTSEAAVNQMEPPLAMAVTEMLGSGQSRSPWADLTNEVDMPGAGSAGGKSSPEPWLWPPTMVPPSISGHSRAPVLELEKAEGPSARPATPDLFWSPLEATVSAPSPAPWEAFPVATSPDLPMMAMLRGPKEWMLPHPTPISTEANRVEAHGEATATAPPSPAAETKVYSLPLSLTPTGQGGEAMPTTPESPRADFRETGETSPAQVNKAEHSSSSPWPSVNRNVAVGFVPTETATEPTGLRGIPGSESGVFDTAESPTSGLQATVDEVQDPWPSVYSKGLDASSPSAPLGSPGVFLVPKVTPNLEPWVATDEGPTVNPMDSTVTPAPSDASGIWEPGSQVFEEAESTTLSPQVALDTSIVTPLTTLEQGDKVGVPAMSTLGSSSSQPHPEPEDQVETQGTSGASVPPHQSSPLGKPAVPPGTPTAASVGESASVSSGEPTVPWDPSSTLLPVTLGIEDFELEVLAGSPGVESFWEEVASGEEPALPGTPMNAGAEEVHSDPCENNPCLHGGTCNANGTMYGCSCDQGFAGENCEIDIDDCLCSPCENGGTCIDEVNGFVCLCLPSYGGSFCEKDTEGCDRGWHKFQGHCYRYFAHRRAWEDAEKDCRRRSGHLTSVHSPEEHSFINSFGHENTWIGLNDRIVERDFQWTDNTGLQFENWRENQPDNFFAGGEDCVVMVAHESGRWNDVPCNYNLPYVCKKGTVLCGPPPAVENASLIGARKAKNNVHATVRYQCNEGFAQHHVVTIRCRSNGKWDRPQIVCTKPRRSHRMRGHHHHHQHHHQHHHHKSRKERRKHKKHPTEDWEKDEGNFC
Sequence of C3b (Homo sapiens), P01024 (P01024 23-667): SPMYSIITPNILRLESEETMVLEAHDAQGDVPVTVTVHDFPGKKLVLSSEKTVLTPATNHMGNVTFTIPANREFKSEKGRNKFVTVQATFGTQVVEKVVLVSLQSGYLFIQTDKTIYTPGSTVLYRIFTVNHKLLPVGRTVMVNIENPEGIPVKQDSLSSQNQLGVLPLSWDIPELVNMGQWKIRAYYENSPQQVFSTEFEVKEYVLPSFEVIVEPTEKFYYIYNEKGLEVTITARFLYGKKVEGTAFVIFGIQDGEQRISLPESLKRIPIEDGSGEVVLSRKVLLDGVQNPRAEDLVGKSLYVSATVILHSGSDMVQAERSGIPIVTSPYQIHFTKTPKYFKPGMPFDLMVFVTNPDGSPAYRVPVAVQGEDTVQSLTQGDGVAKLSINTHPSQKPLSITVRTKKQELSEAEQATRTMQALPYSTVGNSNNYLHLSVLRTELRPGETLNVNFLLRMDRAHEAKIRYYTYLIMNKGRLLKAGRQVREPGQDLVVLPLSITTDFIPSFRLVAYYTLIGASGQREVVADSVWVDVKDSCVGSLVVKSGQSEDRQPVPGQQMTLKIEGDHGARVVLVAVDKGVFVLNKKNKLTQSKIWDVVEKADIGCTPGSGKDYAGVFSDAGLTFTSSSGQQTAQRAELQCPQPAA
Sequence of PILRb (Mus musculus), Q2YSF2 (Q2YSF2 entry or part of it): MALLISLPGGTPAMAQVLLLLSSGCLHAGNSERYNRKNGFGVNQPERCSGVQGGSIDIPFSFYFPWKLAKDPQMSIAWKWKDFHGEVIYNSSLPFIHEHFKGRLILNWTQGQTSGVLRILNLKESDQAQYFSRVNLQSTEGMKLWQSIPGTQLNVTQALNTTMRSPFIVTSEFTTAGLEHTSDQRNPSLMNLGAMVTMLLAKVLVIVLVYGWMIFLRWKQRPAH

## CHT (Homo sapiens)
[1]; mutation: D138V, E140I
  glycan array binding signal (z-score): -0.176

## CHI3L1 (Homo sapiens), P36222
[2]
  glycan array binding signal (z-score): -0.081

## Neurocan (Homo sapiens), O14594
[3]
  glycan array binding signal (z-score): 2.26

## C3b (Homo sapiens), P01024
[4]
  glycan array binding signal (z-score): -0.595

## PILRb (Mus musculus), Q2YSF2
[5]
  glycan array binding signal (z-score): -0.626

## Siglec-8 (Homo sapiens), Q9NYZ4
[6]
  glycan array binding signal (z-score): -0.046
[7]
  glycan array binding signal (z-score): -0.063
[8]; mutation: R125K
  glycan array binding signal (z-score): 5.35
[1]; mutation: R125K
  glycan array binding signal (z-score): -0.361

## Avaren (Actinomycete K97)
[7]
  glycan array binding signal (z-score): -0.094
[8]
  glycan array binding signal (z-score): -0.109

## wLAT-1A (Homo sapiens), Q01650
[5]
  glycan array binding signal (z-score): 3.91

## HARE (Homo sapiens), Q8WWQ8
[9]
  glycan array binding signal (z-score): 0.285

## SRLC (Mus musculus), Q8VIF6
[2]
  glycan array binding signal (z-score): 4.31
[10]
  glycan array binding signal (z-score): 7.13
[4]
  glycan array binding signal (z-score): 4.46
[1]
  glycan array binding signal (z-score): 6.98

## Regenerating Gene IV (Homo sapiens), Q9BYZ8
[8]
  glycan array binding signal (z-score): -0.14
